The record followed here is PubChem BioAssay (NCATS).

The structures appear in SMILES notation. Results filed as inconclusive are left out. This is one part of the list. The source made the active and inactive calls. Unless noted, calls come from the whole dose curve; as a rule, active = well fitted curve in the direction sought with a large enough effect; inconclusive = small, poorly fitted or top-dose-only effect, or another doubt; inactive = no such curve, though single readings can be large; an effect the other way counts as inactive or inconclusive.

Experiment [1] in a line: qHTS for differential inhibitors of proliferation of Plasmodium falciparum line Dd2 (AID 1882).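 Note: series mostly up to about 29 µM; compound exposure of 72 h on infected erythrocytes; nearly all actives have a fitted effect of over 65% in size.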 The note with it: Potency: Plasmodium falciparum Dd2 proliferation inhibition. The procedure, abridged:
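RBC culture, 0.3% parasitemia / 2.5% Hct final; cpd added by pin tool in DMSO; 72 h, 37 C, 5% CO2; lysis buffer + SYBR Green I, o/n RT dark; FI 485/535; norm. to artemisinin 0.29 uM and DMSO.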
Background: Quantitative high-throughput screening tests each substance at several concentrations.

Experiment [2] in a line: qHTS for differential inhibitors of proliferation of Plasmodium falciparum line W2 (AID 1883).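 Note: parasites grown with compound for 72 h before lysis and staining.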 Note: potency is the fitted concentration of half-maximal effect. The note with it: Potency: Plasmodium falciparum W2 proliferation inhibition.
Experiment [3] can be described thus: qHTS for differential inhibitors of proliferation of Plasmodium falciparum line HB3 (AID 1886).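 Note: parasites grown with compound for 72 h before SYBR Green readout.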 Note: potency is the fitted concentration of half-maximal effect. The note with it: Potency: Plasmodium falciparum HB3 proliferation inhibition.
Experiment [4] in a line: qHTS Assay for Modulators of Human Peripheral Myelin Protein 22 (PMP22) Expression/Activity (AID 1967; active = well fitted curve in the direction sought with a large enough effect in the signal ratio; the % refers to the signal ratio). Summed up: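 Mouse MSC80 Schwann cells carrying Pmp22 promoter–green click beetle luciferase plus EF-alpha–red luciferase control, dosed 24 h at 37 °C. Dual-filter luminescence, overlap-corrected; %Activity from green/red ratio normalised to untreated cells, concentration-response curves fitted.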

The target in experiment [5] is Ferritin light chain (Equus caballus) (UniProt P02791). The experiment can be described thus: qHTS Validation Assay for Identification of Novel General Anesthetics (AID 2323). Note: series mostly up to about 77 µM. The procedure, abridged: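 Horse-spleen apoferritin (10 uM) in PBS with 50% saturated 1-aminoanthracene; compounds pin-transferred, 10 min at room temperature. Fluorescence read at 380/535 nm, normalized to free 1-AMA and 1-AMA/apoferritin values; four-parameter Hill fit.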

Experiment [6] concerns the target ATP-dependent DNA helicase Q1 (Homo sapiens) (UniProt P46063). The experiment can be described thus: qHTS Validation Assay for Inhibitors of RecQ-Like Dna Helicase 1 (RECQ1) (AID 2353). Note: potency is the fitted concentration of half-maximal effect. The procedure, abridged: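 RECQ1T1 50 nM; forked duplex (20 bp + 30-nt ss tails) 200 nM, ATP 2 mM final; pH 8.0, 2 mM MgCl2, 2.5 ug/ml poly(dI-dC); 15 min compound preincubation; discontinuous kinetic read over 2 h at RT.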

Experiment [7] in a line: Validation screen for small molecules that induce DNA re-replication in MCF 10A normal breast cells (AID 463097). Note: nearly all actives have a fitted effect of over 60% in size. Summed up:
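MCF 10A cells exposed to compound 48 hr at 37 C, 5% CO2, then Hoechst-stained 40 min. Laser-scanning imaging of nuclear DNA content (405 nm ex, 500-530 nm em); re-replication scored as rise in nuclei with elevated fluorescence intensity.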

Experiment [8] deals with RecQ-like DNA helicase BLM (Homo sapiens) (UniProt P54132). The experiment can be described thus: qHTS Validation Assay for Inhibitors of Bloom's syndrome helicase (BLM) (AID 2364). Note: potency is the fitted concentration of half-maximal effect. Summed up:
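50 nM BLM preincubated 15 min at room temperature with compound in pH 8.0 Tris buffer containing 2.5 ug/ml poly(dI-dC); started with 200 nM TAMRA/BHQ-2 forked duplex and 2 mM ATP (final). Unwinding read as TAMRA fluorescence increase, two reads 2 h apart.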

A short description of experiment [9]: Cytometric Cell-Based qHTS for Inhibitors of the mTORC1 Signaling Pathway in MEF (Tsc2-/-, p53-/-) Cells (AID 2660).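 Note: Tsc2 and p53 null MEFs carrying empty vector with compound for 24 h; percent of cells above a phospho-rpS6 to PI ratio cutoff in each well; series mostly up to about 38 µM.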 The procedure, abridged: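 Cells are plated, treated with compound for 24 hrs at 37 degree Celsius, then fixed, blocked and immunostained for phospho-rpS6 Ser235/236. Propidium iodide counterstain follows. Per-well % positive cells is derived from the PI-normalized phospho-S6 signal.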

A short description of experiment [10]: High Content Imaging Cell-Based qHTS for Inhibitors of the mTORC1 Signaling Pathway in MEF (Tsc2-/-, p53-/-) Cells (AID 2666).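 Note: percent of cells scored positive for phospho-rpS6 Ser235/236 immunostaining by imaging.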 Summed up: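 MEF Tsc2-/- p53-/- (empty vector), DMEM/10% FBS; cpd 24 h 37 °C; PFA fix, Alexa-488 p-rpS6 S235/236 Ab, Hoechst; imaged; rapamycin-defined inhibition; % positive cells/well.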
A short description of experiment [11]: High Content Imaging Cell-Based qHTS for Inhibitors of the mTORC1 Signaling Pathway in MEF Cells (AID 2667).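 Note: Tsc2-/- p53-/- MEFs stably re-expressing wild-type Tsc2 exposed 24 h; series mostly up to about 38 µM.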 Summed up:
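Read-out is the share of phospho-rpS6-positive cells per well, from Hoechst-normalized Alexa-488 Ser235/236 staining imaged on IN Cell. Cells: WT Tsc2-expressing Tsc2-/-, p53-/- MEFs exposed to compound for 24 hrs.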

A short description of experiment [12]: Cytometry Cell-Based qHTS for Inhibitors of the mTORC1 Signaling Pathway in MEF cells (AID 2668).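 Note: Tsc2-/- p53-/- mouse embryonic fibroblasts stably re-expressing wild-type Tsc2; percent cells positive for phospho-rpS6 Ser235/236 relative to propidium iodide stain; series mostly up to about 38 µM.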 The procedure, abridged: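 MEFs (Tsc2-/-, p53-/- stably expressing WT Tsc2) treated 24 h at 37 degree Celsius, fixed, stained with Alexa-488 anti-phospho-rpS6 Ser235/236 and propidium iodide; Acumen laser scanning. Reported as % positive cells, phospho-S6 normalized to PI.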

The target in experiment [13] is Ubiquitin carboxyl-terminal hydrolase 2 (Homo sapiens) (UniProt O75604). The experiment in a line: qHTS Validation Assay for Inhibitors of Ubiquitin-specific Protease USP2a Using CHOP2 as the Reporter (AID 463106). Note: potency is the fitted concentration of half-maximal effect. The procedure, abridged:
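Fluorescence read-out at Ex 485nm/Em 531nm after 60min RT, following addition of 25nM Ub-CHOP2 plus 25nM reporter substrate to USP2 core (10nM) pretreated 30min with compound. Data normalized to NEM full inhibition; concentration-response curves fitted.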

The target of experiment [14] is DNA polymerase III PolC-type (Bacillus subtilis (strain 168)) (UniProt P13267). The experiment in a line: qHTS Validation Assay for the Inhibitors of DNA Replication in Gram-Positive Bacteria (AID 485295).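 Note: PicoGreen fluorescence of double-stranded DNA made on primed circular M13 template; series mostly up to about 57 µM.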 Summed up: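 Reconstituted B. subtilis Pol III holoenzyme (PolC, beta clamp, SSB, primase) preincubated with compound, then M13Gori single-stranded circular template with dNTPs/NTPs added; room temperature reaction. Stopped with EDTA/PicoGreen; dsDNA fluorescence read, EDTA as full-inhibition control.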

In experiment [15] the target is Tumor susceptibility gene 101 protein (Homo sapiens) (UniProt Q99816). The experiment in a line: qHTS Validation Assay for Iinhibitors of HIV-1 Budding by Blocking the Interaction of PTAP/TSG101 (AID 485342; calls by dose curve). Summed up:
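Tsg101 binding domain (10 uM) with FITC-labeled PTAP peptide (50 nM) in HEPES pH 7.5 buffer, 20 min at r.t. with compounds. Binding measured by fluorescence polarization.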

Experiment [16] in a line: qHTS Validation Assay to Find Inhibitors of Chronic Active B-Cell Receptor Signaling (AID 485345; active = well fitted curve in the direction sought with a large enough effect in the main read-out, with a control signal flat, not every such curve was filed as active). Summed up:
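TMD8 ABC-DLBCL cells stably carrying doxycycline-inducible IkappaBalpha–green luciferase fusion plus unfused red luciferase; compounds 46 uM to 3 nM, 4 h at 37C with doxycycline. Corrected green/red luminescence ratio normalized to 10 uM MG-132 and basal cell wells; curves fitted.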

Experiment [17] deals with Beta-2 adrenergic receptor (Homo sapiens) (UniProt P07550). The experiment can be described thus: qHTS validation assay of beta-arrestin-biased ligands of beta2-adrenergic receptor (AID 485366). Summed up:
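Compound series up to 46 microM applied to beta2-AR/beta-arrestin Tango cells, 18 hr, 37 degrees C, 5% CO2. Read-out: tTA-driven luciferase luminescence, converted to %Activity; concentration-response curves assigned curve classes.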

In experiment [18] the target is Endonuclease 4 (Escherichia coli (strain K12)) (UniProt P0A6C1). The experiment in a line: Counterscreen for APE1 Inhibitors: qHTS Assay for Inhibitors of Endonuclease IV (AID 2565). The procedure, abridged: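 Read-out: fluorescence rise (ex 525/em 598 nm) from incision of a TAMRA/BHQ-2 double-stranded THF abasic-site substrate (50 nM), measured kinetically; third-minus-first read difference gave reaction progress. Enzyme 2 nM.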
A general note: A counterscreen serves to expose hits that act by an unwanted route or on another target.

In experiment [19] the target is DNA repair nuclease/redox regulator APEX1 (Homo sapiens) (UniProt P27695). The experiment in a line: Confirmation qHTS Assay for Inhibitors of the Human Apurinic/apyrimidinic Endonuclease 1 (APE1) (AID 2572).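 Note: fluorescence gain from purified APE1 cutting a TAMRA/BHQ-2 THF abasic duplex; nearly all actives have a fitted effect of over 30% in size.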 Summed up:
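APE1 preincubated 15 min RT with compound; 50 nM TAMRA/BHQ-2 THF-abasic duplex added; kinetic fluorescence, 3 reads at 60 s intervals, Ex 525/Em 598; progress = read 3 minus read 1.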

Sequence of ATP-dependent DNA helicase Q1 (Homo sapiens) (P46063 whole entry, looked up): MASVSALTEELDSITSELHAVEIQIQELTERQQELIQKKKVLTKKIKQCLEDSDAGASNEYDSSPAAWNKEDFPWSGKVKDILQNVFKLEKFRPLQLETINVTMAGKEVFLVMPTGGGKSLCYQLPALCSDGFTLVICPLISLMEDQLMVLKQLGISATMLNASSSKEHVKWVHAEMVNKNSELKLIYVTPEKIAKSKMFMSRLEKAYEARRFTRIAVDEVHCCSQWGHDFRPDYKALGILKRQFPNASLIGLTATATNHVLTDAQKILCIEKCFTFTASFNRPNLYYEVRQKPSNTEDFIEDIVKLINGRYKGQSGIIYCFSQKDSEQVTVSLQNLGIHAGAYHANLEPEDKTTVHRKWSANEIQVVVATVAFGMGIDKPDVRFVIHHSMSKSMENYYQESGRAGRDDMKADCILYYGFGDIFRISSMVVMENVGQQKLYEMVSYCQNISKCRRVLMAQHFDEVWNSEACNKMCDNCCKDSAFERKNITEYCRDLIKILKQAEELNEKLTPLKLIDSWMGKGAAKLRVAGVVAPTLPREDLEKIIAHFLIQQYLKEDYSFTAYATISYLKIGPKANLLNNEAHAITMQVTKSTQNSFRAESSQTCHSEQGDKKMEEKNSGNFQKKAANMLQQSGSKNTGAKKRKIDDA
Sequence of RecQ-like DNA helicase BLM (Homo sapiens) (P54132 whole entry, looked up): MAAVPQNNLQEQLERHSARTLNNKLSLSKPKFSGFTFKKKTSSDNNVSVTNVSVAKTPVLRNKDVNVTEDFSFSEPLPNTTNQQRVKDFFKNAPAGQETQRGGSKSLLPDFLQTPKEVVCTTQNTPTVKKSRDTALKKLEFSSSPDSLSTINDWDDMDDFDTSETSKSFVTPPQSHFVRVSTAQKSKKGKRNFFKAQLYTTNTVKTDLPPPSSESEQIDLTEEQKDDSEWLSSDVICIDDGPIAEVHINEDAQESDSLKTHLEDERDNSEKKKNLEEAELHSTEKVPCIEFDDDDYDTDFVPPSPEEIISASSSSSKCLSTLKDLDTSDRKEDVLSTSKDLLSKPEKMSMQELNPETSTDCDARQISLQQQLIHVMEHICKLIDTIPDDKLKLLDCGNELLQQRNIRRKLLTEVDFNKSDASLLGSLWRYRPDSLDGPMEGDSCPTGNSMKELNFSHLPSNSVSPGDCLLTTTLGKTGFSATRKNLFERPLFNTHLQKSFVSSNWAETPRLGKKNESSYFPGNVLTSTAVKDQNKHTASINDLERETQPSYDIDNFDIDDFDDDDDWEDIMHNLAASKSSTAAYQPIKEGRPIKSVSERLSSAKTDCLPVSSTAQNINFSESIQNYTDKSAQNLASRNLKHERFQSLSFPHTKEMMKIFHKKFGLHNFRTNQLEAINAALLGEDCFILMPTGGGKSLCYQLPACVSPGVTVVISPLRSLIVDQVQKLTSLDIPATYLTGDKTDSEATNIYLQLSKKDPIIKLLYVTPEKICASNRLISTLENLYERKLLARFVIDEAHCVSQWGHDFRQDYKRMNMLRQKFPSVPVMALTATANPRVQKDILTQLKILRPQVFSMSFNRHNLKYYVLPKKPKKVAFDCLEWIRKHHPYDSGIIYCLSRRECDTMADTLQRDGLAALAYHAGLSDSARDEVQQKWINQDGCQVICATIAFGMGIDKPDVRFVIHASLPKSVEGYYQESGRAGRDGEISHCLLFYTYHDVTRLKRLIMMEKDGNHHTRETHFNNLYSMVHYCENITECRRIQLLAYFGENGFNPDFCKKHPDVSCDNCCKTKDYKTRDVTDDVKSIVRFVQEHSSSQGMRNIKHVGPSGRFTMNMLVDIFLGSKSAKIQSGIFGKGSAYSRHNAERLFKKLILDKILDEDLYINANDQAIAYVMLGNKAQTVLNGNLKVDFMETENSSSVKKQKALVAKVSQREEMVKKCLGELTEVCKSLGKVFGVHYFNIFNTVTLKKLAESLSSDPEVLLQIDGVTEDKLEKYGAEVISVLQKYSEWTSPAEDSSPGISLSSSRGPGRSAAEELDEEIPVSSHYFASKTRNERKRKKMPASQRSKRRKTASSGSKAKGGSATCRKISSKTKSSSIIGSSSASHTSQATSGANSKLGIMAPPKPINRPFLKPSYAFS
Sequence of DNA polymerase III PolC-type (Bacillus subtilis (strain 168)) (P13267 whole entry, looked up): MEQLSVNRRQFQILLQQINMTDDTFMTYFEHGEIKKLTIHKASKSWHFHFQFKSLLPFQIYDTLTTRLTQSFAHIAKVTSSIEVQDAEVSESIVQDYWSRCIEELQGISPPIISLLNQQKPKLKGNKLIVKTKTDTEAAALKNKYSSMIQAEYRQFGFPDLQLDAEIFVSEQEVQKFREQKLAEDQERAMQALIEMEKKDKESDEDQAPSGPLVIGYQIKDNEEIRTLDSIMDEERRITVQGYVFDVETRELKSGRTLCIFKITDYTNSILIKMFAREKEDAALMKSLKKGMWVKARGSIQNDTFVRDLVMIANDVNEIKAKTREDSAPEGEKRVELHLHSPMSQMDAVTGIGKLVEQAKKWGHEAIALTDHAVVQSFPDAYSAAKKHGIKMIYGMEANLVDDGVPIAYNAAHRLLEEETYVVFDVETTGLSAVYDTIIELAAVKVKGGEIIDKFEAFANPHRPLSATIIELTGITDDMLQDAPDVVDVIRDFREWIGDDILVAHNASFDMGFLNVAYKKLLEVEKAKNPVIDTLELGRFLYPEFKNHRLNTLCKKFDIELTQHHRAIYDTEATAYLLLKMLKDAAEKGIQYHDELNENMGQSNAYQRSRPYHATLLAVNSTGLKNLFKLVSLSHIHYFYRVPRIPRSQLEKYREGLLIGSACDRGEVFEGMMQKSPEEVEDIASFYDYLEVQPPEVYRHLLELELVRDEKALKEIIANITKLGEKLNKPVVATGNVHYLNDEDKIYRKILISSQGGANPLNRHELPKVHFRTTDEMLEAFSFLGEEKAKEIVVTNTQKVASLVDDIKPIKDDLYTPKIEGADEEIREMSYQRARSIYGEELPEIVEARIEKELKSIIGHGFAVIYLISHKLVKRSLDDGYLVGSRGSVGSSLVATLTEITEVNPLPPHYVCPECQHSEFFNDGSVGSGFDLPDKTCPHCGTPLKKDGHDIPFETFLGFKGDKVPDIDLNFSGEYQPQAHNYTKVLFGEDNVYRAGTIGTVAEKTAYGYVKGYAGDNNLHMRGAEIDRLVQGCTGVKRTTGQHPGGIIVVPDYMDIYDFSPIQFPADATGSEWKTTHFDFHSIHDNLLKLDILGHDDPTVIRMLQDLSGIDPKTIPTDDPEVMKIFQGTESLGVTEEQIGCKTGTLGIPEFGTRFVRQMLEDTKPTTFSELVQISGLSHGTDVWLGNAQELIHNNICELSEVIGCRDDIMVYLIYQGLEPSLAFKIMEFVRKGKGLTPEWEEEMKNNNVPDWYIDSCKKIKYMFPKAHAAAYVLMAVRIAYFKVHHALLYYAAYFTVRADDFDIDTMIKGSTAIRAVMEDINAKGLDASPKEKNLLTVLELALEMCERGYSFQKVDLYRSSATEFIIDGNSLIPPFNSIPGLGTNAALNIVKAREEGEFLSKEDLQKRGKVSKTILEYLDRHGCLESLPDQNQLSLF
Sequence of Beta-2 adrenergic receptor (Homo sapiens) (P07550 whole entry, looked up): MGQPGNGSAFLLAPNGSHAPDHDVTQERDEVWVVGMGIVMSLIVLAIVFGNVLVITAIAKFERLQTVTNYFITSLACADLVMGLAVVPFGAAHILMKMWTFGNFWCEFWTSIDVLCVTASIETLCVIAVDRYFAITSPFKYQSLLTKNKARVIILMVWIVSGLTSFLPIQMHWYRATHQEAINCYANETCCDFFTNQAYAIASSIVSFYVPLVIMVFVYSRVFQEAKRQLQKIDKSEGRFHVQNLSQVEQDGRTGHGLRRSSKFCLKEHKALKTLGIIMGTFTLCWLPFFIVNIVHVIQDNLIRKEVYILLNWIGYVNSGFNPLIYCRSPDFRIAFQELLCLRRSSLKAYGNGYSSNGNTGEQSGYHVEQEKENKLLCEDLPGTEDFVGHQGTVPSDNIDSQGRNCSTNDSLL
Sequence of Tumor susceptibility gene 101 protein (Homo sapiens) (Q99816 whole entry, looked up, the tested form may be a part): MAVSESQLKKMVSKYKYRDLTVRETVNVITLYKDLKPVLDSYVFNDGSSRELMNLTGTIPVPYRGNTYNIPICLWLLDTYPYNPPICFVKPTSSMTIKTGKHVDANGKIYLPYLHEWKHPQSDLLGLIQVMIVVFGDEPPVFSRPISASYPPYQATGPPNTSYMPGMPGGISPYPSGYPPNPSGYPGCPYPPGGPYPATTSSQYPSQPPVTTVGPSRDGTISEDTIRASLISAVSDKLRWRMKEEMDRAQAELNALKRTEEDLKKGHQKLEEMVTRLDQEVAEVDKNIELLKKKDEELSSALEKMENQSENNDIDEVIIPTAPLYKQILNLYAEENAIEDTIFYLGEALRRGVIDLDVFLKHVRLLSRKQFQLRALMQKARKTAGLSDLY
Sequence of Ferritin light chain (Equus caballus) (P02791 2-175 limits assumed): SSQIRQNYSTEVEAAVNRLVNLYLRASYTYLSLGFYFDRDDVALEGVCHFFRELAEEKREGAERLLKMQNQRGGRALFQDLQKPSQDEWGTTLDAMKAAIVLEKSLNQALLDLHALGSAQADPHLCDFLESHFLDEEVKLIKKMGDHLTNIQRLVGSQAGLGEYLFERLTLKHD
Sequence of DNA repair nuclease/redox regulator APEX1 (Homo sapiens) (P27695 whole entry, looked up): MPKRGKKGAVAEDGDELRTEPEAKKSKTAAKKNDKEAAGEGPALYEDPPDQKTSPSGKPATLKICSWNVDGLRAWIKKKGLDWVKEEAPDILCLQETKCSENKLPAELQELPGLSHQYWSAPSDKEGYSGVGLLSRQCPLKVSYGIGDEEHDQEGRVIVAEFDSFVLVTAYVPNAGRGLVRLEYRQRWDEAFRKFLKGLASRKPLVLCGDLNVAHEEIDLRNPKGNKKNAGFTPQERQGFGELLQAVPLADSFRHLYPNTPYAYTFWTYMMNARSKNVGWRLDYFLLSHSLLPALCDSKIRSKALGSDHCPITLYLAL

Regarding `C=C/C(C)=C/[C@@]1(C)SC(=O)C(C)=C1O`, the Potency result in experiment [1], in experiment [2], in [3], in experiment [5] and in experiment [7] was “inactive” each time. Moreover, the compound was classed as inactive in experiment [4]. Also, the Potency in experiment [6] is 8.91 µM (active).

Consider `CC1CN(S(=O)(=O)c2cccc3cnccc23)CCN1` (configuration not stated), for which the Potency result in [1], in experiment [3], in experiment [5], in experiment [6], in [8] and in [10] was “inactive” each time. Further, the Potency entry in experiment [11], in experiment [12], in experiment [7], in experiment [13] and in experiment [14] was “inactive” in each case. The Potency in experiment [2] is 7.94 µM (active). Moreover, the outcome in experiment [4], in experiment [9], in experiment [15], in experiment [16] and in experiment [17] was inactive.

For the compound `CO/N=C(\C(=O)N[C@@H]1C(=O)N2C(C(=O)O)=C(COC(C)=O)CS[C@H]12)c1csc(N)n1` (stereo in doubt), in [4], the compound was called inactive. The Potency entry in experiment [18] and in experiment [19] was “inactive” each time.

On to `NCCCCCCCCCCN`, for which, in experiment [4], the compound was classed as inactive.

Regarding `OC[C@H]1O[C@@H](n2cnc3c(NC4CCCCC4)ncnc32)[C@H](O)[C@@H]1O`, the Potency result in experiment [1], in experiment [3], in [5], in experiment [6], in experiment [8] and in [10] was “inactive” in each case. The Potency entry in experiment [11], in experiment [12], in experiment [7], in experiment [13] and in experiment [14] was “inactive” throughout. Also, the compound was called inactive in [15] and in experiment [17].

Regarding `Cn1c(=O)c2[nH]c(-c3ccccc3)nc2n(C)c1=O`, the Potency entry in experiment [1], in experiment [3], in experiment [5], in [6], in experiment [10] and in experiment [11] was “inactive” in each case. The Potency entry in [12], in [7], in experiment [13] and in experiment [14] was “inactive” throughout. Moreover, the compound was classed as inactive in experiment [4], in experiment [9] and in experiment [15].

On to `N#C/C(=C\c1ccc(O)c(O)c1)C(=O)c1ccc(O)c(O)c1`, for which the Potency in experiment [2] was 12.6 µM (active); in experiment [3], 12.6 µM (active); in experiment [6], 0.282 µM (active); in experiment [8], 8.91 µM (active); in experiment [13], 1.17 µM (active). Besides, the Potency result in [10], in experiment [11], in experiment [12] and in [7] was “inactive” throughout. Also, the outcome in experiment [15], in experiment [16] and in [17] was inactive.

Turning to `O=S(=O)(c1cccc2c(I)cccc12)N1CCCNCC1`, the Potency in experiment [2] is 7.08 µM (active). Moreover, the Potency result in experiment [3], in experiment [5], in experiment [6], in [8], in experiment [10] and in [13] was “inactive” each time. Also, in [14], the Potency entry is “inactive”. Besides, the call in [15] and in [17] was inactive.

Take `CCCCCCCCCCCCCCCCCCNC(=O)OCC(COP(=O)([O-])OCC[n+]1ccsc1)OC` (configuration not stated): the Potency entry in [1], in experiment [6], in [11], in [12] and in experiment [14] was “inactive” each time. Besides, the Potency in [3] was 11.2 µM (active). Besides, the call in [4], in [15], in experiment [16] and in experiment [17] was inactive.

Regarding `COc1cc(OC)c(/C=C2/C(=O)Nc3ccccc32)c(OC)c1`, the Potency entry in experiment [1], in experiment [6], in experiment [10], in experiment [11], in experiment [12] and in [13] was “inactive” throughout. In addition, the Potency result in [14] is “inactive”. Further, the compound was called inactive in experiment [9], in [15] and in experiment [17].

As for `COC1=C(OC)C(=O)c2ccccc2C1=O`, the Potency in experiment [2] and in experiment [3] was 11.2 µM (active) each time. Besides, the Potency entry in experiment [5], in experiment [6], in experiment [10], in experiment [13] and in experiment [14] was “inactive” each time. Further, the call in [15], in [16] and in experiment [17] was inactive.

`CCCCCCCCCCCCCCCC(=O)OC(CC(=O)O)C[N+](C)(C)C` (configuration not stated): the Potency result in experiment [1], in experiment [3], in [6], in experiment [10], in experiment [11] and in experiment [12] was “inactive” each time. Also, in [13], the Potency entry was “inactive”. Further, the result in [4], in experiment [9], in [15] and in experiment [17] was inactive.
